From PubChem BioAssay AID651871 (Sanford-Burnham Center for Chemical Genomics, 2012) come the findings set out here.

Where “and” joins values, the source holds several entries; their conditions need not be identical. Identical values can stand only once.

The subject of this test is HL-1. Description: cardiomyocyte survival under oxidative or metabolic stress – cell-based, panel, H9c2 and HL-1, ATP luminescence, set 2, SAR follow-up (AID 651871).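 Note: cells exposed to stressor for 2 h before ATP readout; reference of the scale not given here.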 Particulars: H9c2/HL-1 cardiomyocytes, 2-deoxyglucose stress, with 2-deoxyglucose, run 11, at 79 µM (top of the series).
`COc1ccc2nc(-c3cc(OC)c(OC)c(OC)c3)cc(C(=O)NCC(=O)Nc3ccc(C(C)=O)cc3)c2c1`: the activity (protection/inhibition) is 89%.

For the compound `COc1ccc2c(c1OC)C(=O)N1c3ccccc3C(=O)N(Cc3cccc(Cl)c3Cl)C21` (stereo not drawn), the activity (protection/inhibition) is 42.6% and -9.56%.

For the compound `CCOC(=O)c1cccc(NC(=O)CNC(=O)c2cc(-c3cc(OC)c(OC)c(OC)c3)nc3ccccc23)c1`, the activity (protection/inhibition) came to 66.5%.
